D2 ag-1 – HTS Assay for Allosteric Agonists of the Human D2 Dopamine Receptor: Primary Screen for Agonists | D(2) dopamine receptor (Homo sapiens), P14416 | HEK293 T-REx D2 cells, calcium flux agonist mode | activation, % at 2 µM | 340,000 tested, 0.53% active | AID 485358, 2010;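 active = activation over 3 SD above normal in the single-dose calcium agonist read, cut at about 30% in these data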; also: 0% is about no effect
Target sequence (P14416 whole entry, looked up): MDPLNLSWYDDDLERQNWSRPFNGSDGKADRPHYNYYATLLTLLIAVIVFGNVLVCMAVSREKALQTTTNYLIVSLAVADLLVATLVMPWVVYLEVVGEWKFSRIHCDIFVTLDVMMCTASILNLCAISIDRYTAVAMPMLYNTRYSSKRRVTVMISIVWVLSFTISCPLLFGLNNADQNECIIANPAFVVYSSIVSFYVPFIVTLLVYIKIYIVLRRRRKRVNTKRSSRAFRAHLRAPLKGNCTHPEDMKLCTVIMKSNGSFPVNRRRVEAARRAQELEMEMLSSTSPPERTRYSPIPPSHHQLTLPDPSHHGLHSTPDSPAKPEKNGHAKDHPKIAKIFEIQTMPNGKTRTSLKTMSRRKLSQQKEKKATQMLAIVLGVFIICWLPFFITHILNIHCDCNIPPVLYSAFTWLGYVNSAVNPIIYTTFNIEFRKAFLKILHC
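Tetracycline-induced HEK293 Trex cells with D2 receptor force-coupled to calcium signaling, plated overnight at 30 C and loaded with no-wash calcium dye. Calcium flux read kinetically for 180 s after compound addition; responses flag agonists.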
D2 ag-2 – Beta-Arrestin HTS for Positive Allosteric Modulators of the Human D2 Dopamine Receptor: Agonists | 360,000 tested, 0.084% active | D(2) dopamine receptor (Homo sapiens), P14416 | DiscoveRx PathHunter D2 beta-arrestin, luminescence, 90 min; 100% = 57 uM dopamine signal | AID 624465, 2012 | activation, % (no concentration beside the values); in the data active = activation above about 40%
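DiscoveRx PathHunter D2 beta-arrestin cells (2,100/well) attached overnight, then compound-stimulated 90 min at 37 C in HBSS/10 mM HEPES/0.1% Tween-20 buffer; beta-galactosidase complementation read by luminescence after 1 h at ambient temperature. Dopamine 57 uM final (EC100) as control.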
D2 PAM-1 – HTS Assay for Positive Allosteric Modulators of the Human D2 Dopamine Receptor: Primary Screen for Potentiators; 340,000 tested, 0.34% active; HEK293 T-REx D2, calcium flux, EC20 dopamine potentiation; potentiation, % at 10 µM; D(2) dopamine receptor (Homo sapiens), P14416;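 active = potentiation over 3 SD above the plate norm, cut at about 30% in these data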; also: 0% is about no effect
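Tetracycline-induced HEK293 T-REx cells force-coupled to calcium signalling expressed D2; compounds were pin-added after a 10 s baseline, read kinetically 180 s, then an EC20 dopamine challenge followed with a further 180 s calcium read.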
D2 PAM-2 – Beta-Arrestin HTS for Positive Allosteric Modulators of the Human D2 Dopamine Receptor: Potentiators; DiscoveRx D2 beta-arrestin cells, luminescence, 90 min; 100% = 57 uM dopamine signal; AID 624464, 2012; potentiation, % (test concentration not listed); 360,000 tested, 0.23% active; in the data active = potentiation above about 50%
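PathHunter D2 cells, attached overnight at 37 deg C, received compound in DMSO plus dopamine at EC20 (50 nM final) for 90 min at 37 deg C. Beta-arrestin recruitment was read as luminescence after 1 h with detection reagent at ambient temperature.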
D2 antagonist – HTS Assay for Allosteric Antagonists of the Human D2 Dopamine Receptor: Primary Screen for Antagonists; HEK293 TREx D2 cells, calcium flux, dopamine EC80; 340,000 tested, 2% active; D(2) dopamine receptor (Homo sapiens), P14416; inhibition, % at 10 µM; AID 485344, 2010; in the data active = inhibition above about 30%; inactive = below that, where a call was filed; also: 0% is about no effect
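Read-out: kinetic calcium fluorescence (1 cycle/s) in inducible HEK293 T-REx D2 cells after an EC80 dopamine addition that followed 180 s compound preincubation. Loss of the dopamine response indicates antagonism.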
* hit, by the source's call; u = inconclusive; x = no result shown; ! = repeats disagree. In the library only some 2.4% were active in any assay of this set; here they are far more common.

SMILES	D2 ag-1	D2 ag-2	D2 PAM-1	D2 PAM-2	D2 antagonist
Cc1ccccc1C(=O)NNC(=O)c1ccoc1C	x	-0.1	x	-4.7	x
Cc1cc(-n2c(C)cc(C(=O)COc3ccccc3[N+](=O)[O-])c2C)no1	x	0.3	x	-12.9	x
COc1cc(F)cc(C2=CC(=O)C[C@H](c3ccc(F)cc3)C2)c1	-0.6	-1.1	2.5	-8.0	-5.6
Cc1nn(Cc2ccccc2)c(C)c1NC(=O)c1ccc([N+](=O)[O-])cc1[N+](=O)[O-]	-0.2	u	-10.7	88.3*	-12.2
Cc1nc2ccc(NC(=O)c3cc([N+](=O)[O-])cc([N+](=O)[O-])c3Cl)cc2s1	-0.2	12.4	-3.2	62.7*	-13.3
COc1cc(CNCCCN2CCOCC2)cc(Br)c1OCC(=O)N1CCCCC1	0.0	-2.7	7.5	-5.5	32.3*
O=C(NCC(c1ccco1)N1CCN(c2ccccc2F)CC1)C(=O)NC1CCCC1 (configuration not stated)	26.1	-1.8	-5.8	2.4	4.4
COC(=O)C1=C(C)Nc2nnnn2C1c1cccnc1 (configuration not stated)	x	-2.0	x	-2.6	x
Cc1ccc(NS(=O)(=O)c2ccc3c(c2)C(=O)c2ccccc2C3=O)c(C)c1	0.4	4.8	2.8	80.6*	-0.3
Cc1nc(N2CCOCC2)[nH]c(=O)c1CCC(C)C	0.4	-2.5	0.9	14.2	0.3
O=C(Nc1nnc(-c2ccccc2Cl)o1)c1nc2ccccc2s1	39.1*	-2.6	-16.5	-7.3	7.7
O=c1c2ccccc2nc2n1CC/C2=C/N1CCN(c2cccc(C(F)(F)F)c2)CC1	0.4	0.8	-12.2	-19.2	48.3*
COc1cccc(C(=O)O/N=C(\N)c2ccc([N+](=O)[O-])cc2)c1	0.1	u	0.9	136.5*	-6.9
COC(=O)c1c(CSc2ccc(Cl)cc2)noc1C(=O)NCc1ccco1	-0.3	2.8	-20.1	-12.4	37.6*
Cc1cccc(N2CCN(C(=O)CNC(=O)c3ccccc3)CC2)c1C	-1.2	0.2	12.8	-6.0	33.1*
COc1ccc(C(=O)NCCC2=CCCCC2)cc1OC	-0.4	-2.0	-21.2	-17.6	34.5*
CCN(CC(=O)Nc1ccc(NC(C)=O)cc1)C(=O)/C=C/c1ccco1	1.3	-1.1	0.8	4.6	-2.0
COC(=O)c1ccccc1NC(=O)c1cc2ccccc2o1	-0.1	-1.0	13.3	-3.1	15.3
COc1cc2ccccc2cc1C(=O)NCC(c1cccs1)N(C)C (configuration not stated)	-0.9	-2.0	-12.5	-16.3	55.5*
CCOc1ccc(C(=O)Nc2nnc(S(=O)(=O)Nc3ccccc3)s2)cc1	-0.9	x	5.2	x	x
Cc1ccc(S(=O)(=O)c2cc3c(=O)n4ccccc4nc3n(C)c2=N)cc1C	-0.3	-3.0	36.4*	-3.1	3.6
COc1ccccc1N(C)S(=O)(=O)c1ccc(C(=O)NCCc2ccc(F)cc2)cc1	-1.5	0.5	-13.7	-5.7	-23.8
CC(=O)/C(C[N+]1(C)CCCCC1)=N\O	-0.4	0.6	x	-14.6	44.1*
COc1ccc(S(=O)(=O)N(Cc2nc(-c3ccccc3)no2)C2CCCCC2)cc1	x	x	2.2	x	x
CCN1CCN(C(=O)Cn2c(-c3cccs3)cc3cc(Cl)ccc32)CC1	0.7	x	-5.1	x	x
SMILES	D2 ag-1	D2 ag-2	D2 PAM-1	D2 PAM-2	D2 antagonist
CCCOc1ccc(-c2c(C(=O)N/N=C/c3cccs3)nnn2-c2nonc2N)cc1	-0.3	1.3	48.6*	3.9	19.1
Fc1cccc(CN2CCC(Cc3ccccc3)CC2)c1	-4.0	1.3	0.6	-66.1	55.7*
CCn1c(=O)c2cc(C(=O)NCCc3ccc(OC)c(OC)c3)sc2c2ccccc21	-0.3	x	-10.5	x	x
COc1ccccc1N(C)S(=O)(=O)c1ccc(C(=O)NCC2CCCCC2)cc1	-0.1	1.9	-28.4	-3.0	79.8*
CC/C(=N\NC(=O)COc1ccc(Br)cc1)c1ccc(OC)c(OC)c1	x	-3.9	x	-10.5	x
CCN(CC)C(=O)CSc1nnc(-c2ccccc2)c(-c2ccccc2)n1	0.1	0.7	-1.4	-10.0	1.2
O=[N+]([O-])c1cccnc1NCCNc1ncc(C(F)(F)F)cc1Cl	0.9	0.6	17.8	-12.7	-13.8
CC(C)Cn1nc(C(=O)NCc2ccccc2CN2CCCC2)c2ccccc2c1=O	-0.1	-1.2	-29.8	-31.5	44.9*
O=C(Nc1cccc(F)c1)c1ccc2c(c1)OCO2	5.3	-1.3	x	-15.5	30.8*
COc1ccc(C(=O)Oc2ccc3c(c2)OCO3)cc1OC	4.7	-3.7	0.1	3.5	10.0
Cc1cccc(NC(=O)Cn2c(=O)n(CCCCCC(=O)NCc3ccccc3)c(=O)c3sccc32)c1	0.0	x	-6.7	x	x
CC1=C/C(=N\OS(=O)(=O)c2ccccc2)C(C)=CC1=O	1.3	u	4.6	79.4*	-6.0
CCC(C(=O)O)N1C(=O)c2ccccc2C1=O (configuration not stated)	0.5	0.1	4.9	1.4	37.0*
Nc1ccccc1NC1=CC(=O)CC(c2ccco2)C1 (configuration not stated)	0.6	-1.2	-2.9	-1.7	30.9*
O=C(Cc1ccc(F)cc1)NCCc1csc(-c2ccc(C(F)(F)F)cc2)n1	1.9	x	-8.5	x	x
COc1ccc(-n2nc(C(=O)NCC(=O)NCCCN3CCCCCC3)c3ccccc3c2=O)cc1Cl	3.1	3.1	8.3	-8.8	1.2
CN(CC(=O)NNC(=O)CNC(=O)c1ccccc1F)S(=O)(=O)c1ccc(Cl)cc1	3.9	4.7	-0.1	1.7	-13.7
COc1cc(OC)cc(C(=O)N[C@H](C(=O)OCn2nnc3ccccc3c2=O)C(C)C)c1	-0.7	-3.7	31.1*	-7.1	-11.8
CC(=O)N(c1ccccc1)c1ccccc1[N+](=O)[O-]	x	-3.6	x	-2.1	x
COc1cc2c(cc1OC)C(c1cc3cc4c(cc3[nH]c1=O)OCO4)N(C(=O)C1CC1)CC2 (configuration not stated)	-0.5	0.5	-6.9	4.6	32.6*
CS(=O)(=O)N1CCCC(C(=O)N2CCN(c3cccc(Cl)c3)CC2)C1 (configuration not stated)	0.6	4.4	5.9	2.1	31.2*
CC(=O)c1ccc(S(=O)(=O)N2CCN(C(=O)c3ccc(-n4nc(C)c(Cl)c4C)cc3)CC2)cc1	22.4	2.6	-1.1	-6.3	30.6*
O=c1c2ccccc2nc(SCc2ccccc2)n1CC1CCCO1 (configuration not stated)	0.8	-5.1	22.6	-2.5	-8.0
CCOc1ccc(/C=N/Nc2nc(=O)[nH]nc2C)cc1OC	0.2	-2.0	43.5*	-3.1	-16.2
CCc1ccc(NC(=O)C2=CC(c3ccc4c(c3)OCO4)=NS(=O)(=O)N2C)cc1	0.6	x	-3.3	x	x
